# Data reported in publication PMC11062922 (Nature Chemical Biology, 2023).
# Where two headings read alike, the source gives them in different places.
# Tests used:
# [1] = test system: TNK1; details: read-out: apparent Kd, n = 1
# [2] = test system: TTK; details: read-out: apparent Kd, n = 1
# [3] = compound concentrations:100 nM and 1000 nM (sheet 'Lestaurtinib' of Supplementary Table 1),run:Lestaurtinib_02496_R2,Plate:MR013
# [4] = compound concentrations:100 nM and 1000 nM (sheet 'Lestaurtinib' of Supplementary Table 1),run:Lestaurtinib_02566_R1,Plate:MR014
# [5] = compound concentrations:100 nM and 1000 nM (sheet 'Lestaurtinib' of Supplementary Table 1),run:Lestaurtinib_02566_R2,Plate:MR014
# [6] = compound concentrations:100 nM and 1000 nM (sheet 'Lestaurtinib' of Supplementary Table 1),run:Lestaurtinib_02566_R3,Plate:MR014
# [7] = compound concentrations:100 nM and 1000 nM (sheet 'Lestaurtinib' of Supplementary Table 1),run:Lestaurtinib_02572_R2,Plate:MR015
# [8] = compound concentrations:100 nM and 1000 nM (sheet 'Lestaurtinib' of Supplementary Table 1),run:Lestaurtinib_02577_R3,Plate:MR016
# [9] = compound concentrations:100 nM and 1000 nM (sheet 'Lestaurtinib' of Supplementary Table 1),run:Lestaurtinib_02606_R3,Plate:MR019
# [10] = compound concentrations:100 nM and 1000 nM (sheet 'Lestaurtinib' of Supplementary Table 1),run:Lestaurtinib_02624_R1,Plate:MR020
# [11] = compound concentrations:100 nM and 1000 nM (sheet 'Lestaurtinib' of Supplementary Table 1),run:Lestaurtinib_02624_R3,Plate:MR020
# [12] = compound concentrations:100 nM and 1000 nM (sheet 'Lestaurtinib' of Supplementary Table 1),run:Lestaurtinib_02724_R1,Plate:MR021
# [13] = compound concentrations:100 nM and 1000 nM (sheet 'Lestaurtinib' of Supplementary Table 1),run:Lestaurtinib_02748_R2,Plate:MR024
# [14] = compound concentrations:100 nM and 1000 nM (sheet 'Lestaurtinib' of Supplementary Table 1),run:Lestaurtinib_02752_R2,Plate:MR025
# [15] = compound concentrations:100 nM and 1000 nM (sheet 'Lestaurtinib' of Supplementary Table 1),run:Lestaurtinib_02765_R2,Plate:MR026
# [16] = compound concentrations:100 nM and 1000 nM (sheet 'Lestaurtinib' of Supplementary Table 1),run:Lestaurtinib_02765_R3,Plate:MR026
# [17] = compound concentrations:100 nM and 1000 nM (sheet 'Lestaurtinib' of Supplementary Table 1),run:Lestaurtinib_02768_R2,Plate:MR028
# [18] = compound concentrations:100 nM and 1000 nM (sheet 'Lestaurtinib' of Supplementary Table 1),run:Lestaurtinib_02795_R3,Plate:MR022
# [19] = compound concentrations:100 nM and 1000 nM (sheet 'Lestaurtinib' of Supplementary Table 1),run:Lestaurtinib_02802_R1,Plate:MR029
# [20] = compound concentrations:100 nM and 1000 nM (sheet 'Lestaurtinib' of Supplementary Table 1),run:Lestaurtinib_03260_R1,Plate:MR033
# [21] = compound concentrations:100 nM and 1000 nM (sheet 'Lestaurtinib' of Supplementary Table 1),run:Lestaurtinib_03260_R2,Plate:MR033
substance,measurement,setting,value
Lestaurtinib,potency estimated from few doses,"[1]; compound concentrations:100 nM and 1000 nM (sheet 'Lestaurtinib' of Supplementary Table 1),run:Lestaurtinib_02438_R3,Plate:MR008",71.3 nM
same,potency estimated from few doses,"[1]; compound concentrations:100 nM and 1000 nM (sheet 'Lestaurtinib' of Supplementary Table 1),run:Lestaurtinib_02443_R3,Plate:MR009",143 nM
same,potency estimated from few doses,"[1]; compound concentrations:100 nM and 1000 nM (sheet 'Lestaurtinib' of Supplementary Table 1),run:Lestaurtinib_02473_R2,Plate:MR010",98.6 nM
same,potency estimated from few doses,"[1]; compound concentrations:100 nM and 1000 nM (sheet 'Lestaurtinib' of Supplementary Table 1),run:Lestaurtinib_02482_R3,Plate:MR011",222 nM
same,potency estimated from few doses,"[1]; compound concentrations:100 nM and 1000 nM (sheet 'Lestaurtinib' of Supplementary Table 1),run:Lestaurtinib_02487_R3,Plate:MR012",81.8 nM
same,potency estimated from few doses,[1]; [3],95.2 nM
same,potency estimated from few doses,[1]; [4],250 nM
same,potency estimated from few doses,[1]; [5],221 nM
same,potency estimated from few doses,[1]; [6],208 nM
same,potency estimated from few doses,[1]; [7],53.4 nM
same,potency estimated from few doses,"[1]; compound concentrations:100 nM and 1000 nM (sheet 'Lestaurtinib' of Supplementary Table 1),run:Lestaurtinib_02577_R1,Plate:MR016",240 nM
same,potency estimated from few doses,[1]; [8],209 nM
same,potency estimated from few doses,"[1]; compound concentrations:100 nM and 1000 nM (sheet 'Lestaurtinib' of Supplementary Table 1),run:Lestaurtinib_02584_R3,Plate:MR017",220 nM
same,potency estimated from few doses,"[1]; compound concentrations:100 nM and 1000 nM (sheet 'Lestaurtinib' of Supplementary Table 1),run:Lestaurtinib_02606_R2,Plate:MR019",45.1 nM
same,potency estimated from few doses,[1]; [9],274 nM
same,potency estimated from few doses,[1]; [10],219 nM
same,potency estimated from few doses,[1]; [11],91.7 nM
same,potency estimated from few doses,[1]; [12],256 nM
same,potency estimated from few doses,"[1]; compound concentrations:100 nM and 1000 nM (sheet 'Lestaurtinib' of Supplementary Table 1),run:Lestaurtinib_02724_R3,Plate:MR021",60 nM
same,potency estimated from few doses,[1]; [13],97 nM
same,potency estimated from few doses,"[1]; compound concentrations:100 nM and 1000 nM (sheet 'Lestaurtinib' of Supplementary Table 1),run:Lestaurtinib_02752_R1,Plate:MR025",245 nM
same,potency estimated from few doses,[1]; [14],209 nM
same,potency estimated from few doses,"[1]; compound concentrations:100 nM and 1000 nM (sheet 'Lestaurtinib' of Supplementary Table 1),run:Lestaurtinib_02752_R3,Plate:MR025",208 nM
same,potency estimated from few doses,"[1]; compound concentrations:100 nM and 1000 nM (sheet 'Lestaurtinib' of Supplementary Table 1),run:Lestaurtinib_02765_R1,Plate:MR026",352 nM
same,potency estimated from few doses,[1]; [15],275 nM
same,potency estimated from few doses,[1]; [16],357 nM
same,potency estimated from few doses,"[1]; compound concentrations:100 nM and 1000 nM (sheet 'Lestaurtinib' of Supplementary Table 1),run:Lestaurtinib_02766_R2,Plate:MR027",20.7 nM
same,potency estimated from few doses,"[1]; compound concentrations:100 nM and 1000 nM (sheet 'Lestaurtinib' of Supplementary Table 1),run:Lestaurtinib_02766_R3,Plate:MR027",55.7 nM
same,potency estimated from few doses,[1]; [17],79.2 nM
same,potency estimated from few doses,"[1]; compound concentrations:100 nM and 1000 nM (sheet 'Lestaurtinib' of Supplementary Table 1),run:Lestaurtinib_02768_R3,Plate:MR028",115 nM
same,potency estimated from few doses,[1]; [18],213 nM
same,potency estimated from few doses,[1]; [19],81.9 nM
same,potency estimated from few doses,"[1]; compound concentrations:100 nM and 1000 nM (sheet 'Lestaurtinib' of Supplementary Table 1),run:Lestaurtinib_03172_R2,Plate:MR031",211 nM
same,potency estimated from few doses,"[1]; compound concentrations:100 nM and 1000 nM (sheet 'Lestaurtinib' of Supplementary Table 1),run:Lestaurtinib_03172_R3,Plate:MR031",85.4 nM
same,potency estimated from few doses,"[1]; compound concentrations:100 nM and 1000 nM (sheet 'Lestaurtinib' of Supplementary Table 1),run:Lestaurtinib_03252_R1,Plate:MR032",243 nM
same,potency estimated from few doses,[1]; [20],279 nM
same,potency estimated from few doses,[1]; [21],258 nM
same,potency estimated from few doses,"[2]; compound concentrations:100 nM and 1000 nM (sheet 'Lestaurtinib' of Supplementary Table 1),run:Lestaurtinib_02339_R1,Plate:MR001",1930 nM
same,potency estimated from few doses,"[2]; compound concentrations:100 nM and 1000 nM (sheet 'Lestaurtinib' of Supplementary Table 1),run:Lestaurtinib_02339_R2,Plate:MR001",812 nM
same,potency estimated from few doses,"[2]; compound concentrations:100 nM and 1000 nM (sheet 'Lestaurtinib' of Supplementary Table 1),run:Lestaurtinib_02364_R2,Plate:MR002",1820 nM
same,potency estimated from few doses,"[2]; compound concentrations:100 nM and 1000 nM (sheet 'Lestaurtinib' of Supplementary Table 1),run:Lestaurtinib_02364_R3,Plate:MR002",1130 nM
same,potency estimated from few doses,"[2]; compound concentrations:100 nM and 1000 nM (sheet 'Lestaurtinib' of Supplementary Table 1),run:Lestaurtinib_02367_R1,Plate:MR003",172 nM
same,potency estimated from few doses,"[2]; compound concentrations:100 nM and 1000 nM (sheet 'Lestaurtinib' of Supplementary Table 1),run:Lestaurtinib_02367_R2,Plate:MR003",2190 nM
same,potency estimated from few doses,"[2]; compound concentrations:100 nM and 1000 nM (sheet 'Lestaurtinib' of Supplementary Table 1),run:Lestaurtinib_02422_R1,Plate:MR006",786 nM
same,potency estimated from few doses,"[2]; compound concentrations:100 nM and 1000 nM (sheet 'Lestaurtinib' of Supplementary Table 1),run:Lestaurtinib_02422_R2,Plate:MR006",1690 nM
same,potency estimated from few doses,"[2]; compound concentrations:100 nM and 1000 nM (sheet 'Lestaurtinib' of Supplementary Table 1),run:Lestaurtinib_02422_R3,Plate:MR006",1630 nM
same,potency estimated from few doses,"[2]; compound concentrations:100 nM and 1000 nM (sheet 'Lestaurtinib' of Supplementary Table 1),run:Lestaurtinib_02437_R1,Plate:MR007",94.9 nM
same,potency estimated from few doses,"[2]; compound concentrations:100 nM and 1000 nM (sheet 'Lestaurtinib' of Supplementary Table 1),run:Lestaurtinib_02437_R3,Plate:MR007",1430 nM
same,potency estimated from few doses,"[2]; compound concentrations:100 nM and 1000 nM (sheet 'Lestaurtinib' of Supplementary Table 1),run:Lestaurtinib_02438_R1,Plate:MR008",800 nM
same,potency estimated from few doses,"[2]; compound concentrations:100 nM and 1000 nM (sheet 'Lestaurtinib' of Supplementary Table 1),run:Lestaurtinib_02438_R2,Plate:MR008",1970 nM
same,potency estimated from few doses,"[2]; compound concentrations:100 nM and 1000 nM (sheet 'Lestaurtinib' of Supplementary Table 1),run:Lestaurtinib_02443_R1,Plate:MR009",1400 nM
same,potency estimated from few doses,"[2]; compound concentrations:100 nM and 1000 nM (sheet 'Lestaurtinib' of Supplementary Table 1),run:Lestaurtinib_02473_R1,Plate:MR010",950 nM
same,potency estimated from few doses,"[2]; compound concentrations:100 nM and 1000 nM (sheet 'Lestaurtinib' of Supplementary Table 1),run:Lestaurtinib_02496_R1,Plate:MR013",1370 nM
same,potency estimated from few doses,[2]; [3],1410 nM
same,potency estimated from few doses,[2]; [4],936 nM
same,potency estimated from few doses,[2]; [5],821 nM
same,potency estimated from few doses,[2]; [6],717 nM
same,potency estimated from few doses,[2]; [7],1840 nM
same,potency estimated from few doses,"[2]; compound concentrations:100 nM and 1000 nM (sheet 'Lestaurtinib' of Supplementary Table 1),run:Lestaurtinib_02572_R3,Plate:MR015",1440 nM
same,potency estimated from few doses,[2]; [8],1700 nM
same,potency estimated from few doses,"[2]; compound concentrations:100 nM and 1000 nM (sheet 'Lestaurtinib' of Supplementary Table 1),run:Lestaurtinib_02601_R1,Plate:MR018",1370 nM
same,potency estimated from few doses,"[2]; compound concentrations:100 nM and 1000 nM (sheet 'Lestaurtinib' of Supplementary Table 1),run:Lestaurtinib_02601_R2,Plate:MR018",1620 nM
same,potency estimated from few doses,"[2]; compound concentrations:100 nM and 1000 nM (sheet 'Lestaurtinib' of Supplementary Table 1),run:Lestaurtinib_02601_R3,Plate:MR018",1610 nM
same,potency estimated from few doses,[2]; [9],1510 nM
same,potency estimated from few doses,[2]; [10],1430 nM
same,potency estimated from few doses,"[2]; compound concentrations:100 nM and 1000 nM (sheet 'Lestaurtinib' of Supplementary Table 1),run:Lestaurtinib_02624_R2,Plate:MR020",1760 nM
same,potency estimated from few doses,[2]; [11],1430 nM
same,potency estimated from few doses,[2]; [12],1210 nM
same,potency estimated from few doses,"[2]; compound concentrations:100 nM and 1000 nM (sheet 'Lestaurtinib' of Supplementary Table 1),run:Lestaurtinib_02741_R1,Plate:MR023",1340 nM
same,potency estimated from few doses,"[2]; compound concentrations:100 nM and 1000 nM (sheet 'Lestaurtinib' of Supplementary Table 1),run:Lestaurtinib_02741_R2,Plate:MR023",998 nM
same,potency estimated from few doses,[2]; [13],1150 nM
same,potency estimated from few doses,"[2]; compound concentrations:100 nM and 1000 nM (sheet 'Lestaurtinib' of Supplementary Table 1),run:Lestaurtinib_02748_R3,Plate:MR024",1440 nM
same,potency estimated from few doses,[2]; [14],1240 nM
same,potency estimated from few doses,[2]; [15],1440 nM
same,potency estimated from few doses,[2]; [16],907 nM
same,potency estimated from few doses,"[2]; compound concentrations:100 nM and 1000 nM (sheet 'Lestaurtinib' of Supplementary Table 1),run:Lestaurtinib_02768_R1,Plate:MR028",2150 nM
same,potency estimated from few doses,[2]; [17],2240 nM
same,potency estimated from few doses,"[2]; compound concentrations:100 nM and 1000 nM (sheet 'Lestaurtinib' of Supplementary Table 1),run:Lestaurtinib_02795_R1,Plate:MR022",1410 nM
same,potency estimated from few doses,[2]; [18],750 nM
same,potency estimated from few doses,[2]; [19],996 nM
same,potency estimated from few doses,"[2]; compound concentrations:100 nM and 1000 nM (sheet 'Lestaurtinib' of Supplementary Table 1),run:Lestaurtinib_02802_R2,Plate:MR029",924 nM
same,potency estimated from few doses,"[2]; compound concentrations:100 nM and 1000 nM (sheet 'Lestaurtinib' of Supplementary Table 1),run:Lestaurtinib_02802_R3,Plate:MR029",1410 nM
same,potency estimated from few doses,"[2]; compound concentrations:100 nM and 1000 nM (sheet 'Lestaurtinib' of Supplementary Table 1),run:Lestaurtinib_02896_R3,Plate:MR030",953 nM
same,potency estimated from few doses,"[2]; compound concentrations:100 nM and 1000 nM (sheet 'Lestaurtinib' of Supplementary Table 1),run:Lestaurtinib_03252_R2,Plate:MR032",1310 nM
same,potency estimated from few doses,[2]; [20],896 nM
same,potency estimated from few doses,[2]; [21],1540 nM
same,potency estimated from few doses,"[2]; compound concentrations:100 nM and 1000 nM (sheet 'Lestaurtinib' of Supplementary Table 1),run:Lestaurtinib_03260_R3,Plate:MR033",806 nM
